Test [1] has as its target T1, Aspartate--tRNA(Asp/Asn) ligase (Mycobacterium tuberculosis (strain ATCC 25618 / H37Rv)) (UniProt P9WFW3). Note: in the data most compounds retested in dose-response had high values.
T1 sequence (whole entry): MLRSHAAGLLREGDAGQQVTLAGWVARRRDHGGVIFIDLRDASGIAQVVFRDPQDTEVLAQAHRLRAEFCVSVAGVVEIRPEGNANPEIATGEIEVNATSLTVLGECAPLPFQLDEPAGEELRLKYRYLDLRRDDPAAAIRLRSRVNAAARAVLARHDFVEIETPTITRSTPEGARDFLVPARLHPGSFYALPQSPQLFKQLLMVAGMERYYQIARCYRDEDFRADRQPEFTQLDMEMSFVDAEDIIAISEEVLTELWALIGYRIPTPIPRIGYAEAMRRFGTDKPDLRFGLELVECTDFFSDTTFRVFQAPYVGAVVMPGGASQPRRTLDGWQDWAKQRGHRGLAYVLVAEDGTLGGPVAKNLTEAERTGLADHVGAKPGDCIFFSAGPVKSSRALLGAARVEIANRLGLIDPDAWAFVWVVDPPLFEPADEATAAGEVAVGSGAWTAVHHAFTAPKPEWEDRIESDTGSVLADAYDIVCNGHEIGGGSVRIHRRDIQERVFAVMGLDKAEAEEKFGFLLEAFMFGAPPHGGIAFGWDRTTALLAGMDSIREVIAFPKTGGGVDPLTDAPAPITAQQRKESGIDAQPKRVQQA
Put plainly: Assay for Asp RNA synthetase-1 from Mycobacterium tuberculosis. Format: functional. Details: scale not given: direction of the effect not stated beside the values. Conditions: 30 µM.

Test [2] concerns the target Shiga toxin 2 (Escherichia coli O157:H7) (UniProt P09385+P09386). Put plainly: E. coli 0.157:H7 Shiga Toxin SOP - stx2 screening assay. Format: functional. Also on record: scale not given: direction of the effect not stated beside the values. The note with it: 30 µM.

Molecules are shown by their SMILES.

On to `COc1ccc(NC(=O)CCc2c(C)nc3cc(O)nn3c2C)cn1`, for which the results for the Percent Effect in test [1] and in test [2] were -0.607% and -81.2%, respectively.
For `CN(Cc1nccs1)c1nc(-c2ccccn2)nc2c1CCNCC2` the same measures were 2.26% and -12.4%.
Taken in the same sequence, the figures for `O=C(NS(=O)(=O)c1cc(Cl)sc1Cl)c1cccc2c1OCCO2` were 1.84% and -6.84%.
With `O=C(c1ccc(NC2CC2)nc1)N1CCCC(n2cccn2)C1` (stereo unspecified), the Percent Effect in test [1] was -1.7%; in test [2] it was 14.7%.
On to `O=C1CC(c2cccc(O)c2)c2sc(C(=O)O)c(-c3ccccc3)c2N1` (stereo unspecified), for which the Percent Effect in test [1] is -3.78%; in test [2], -24.7%.
For `CCc1[nH]ncc1C(=O)N1CCCN(Cc2cnn(C(C)C)c2)CC1` the same measures were 6.41% and 9.14%.
Taken in the same sequence, the figures for `CC(C)(C)C(=O)NCCc1ccn(-c2ccccc2)n1` were -7.82% and -32.2%.
Turning to `Cc1cccc(CC(=O)NCCCOC(C)C)c1`, the Percent Effect was -4.16% in test [1] and -10.2% in test [2].
Taken in the same sequence, the figures for `Cc1nc(C2CCCN2CCCNS(C)(=O)=O)no1` (stereo unspecified) were -0.167% and 23.5%.
Regarding `COCC1CN(Cc2ccsc2)Cc2nn(C)cc21` (stereo unspecified), the Percent Effect is 15.7% in test [1] and -13.1% in test [2].
`COCC(=O)N1CCC[C@]2(C(=O)N(C)C)CN(c3ccccn3)C[C@@H]2C1`: the Percent Effect was -2.71% in test [1] and -6.93% in test [2].
On to `Cc1noc(CN(Cc2ccc3c(c2)OCO3)Cc2ccc(C)o2)n1`, for which the Percent Effect came out at 13.9% in test [1] and 29% in test [2].
Taken in the same sequence, the figures for `COc1ccc(C(O)CNC(=O)Nc2cc(C)nn2C)cc1` (stereo unspecified) were -1.41% and 26.8%.
As for `Cc1nc(CN2CCCC2c2nc(C(C)C)no2)cs1` (stereo unspecified), the Percent Effect in test [1] is -4.9%; in test [2], 12.9%.
With `COc1nn(C)cc1C(=O)N1CCC(c2nnc(C3CC3)o2)CC1`, the Percent Effect was -1.47% in test [1] and -8.92% in test [2].
For `COc1cccc(S(=O)(=O)NC2CNC(=O)C2)c1` (stereo unspecified) the same measures were -3.48% and 3.09%.
For `Cc1cnn(CCNCc2nnc(C3CC3)o2)c1` the same measures were 4.75% and -42.1%.
For `CC(C)(C)c1nnc(CN2CCN(CC(O)c3ccccc3)CC2)o1` (stereo unspecified) the same measures were -8.31% and 10.2%.
Turning to `Cc1cc(CC(=O)N(CC2CN(C)CCO2)c2nccs2)no1` (stereo unspecified), the Percent Effect in test [1] is -0.67%; in test [2], -18.7%.
For `CS(=O)(=O)NC[C@@H]1OC[C@H]2CN(C(=O)c3ccc[nH]3)CC[C@H]21` the same measures were 3.32% and 0.898%.
`Cc1ccc(N2CCCN(C(=O)CC3CCCO3)CC2)nn1` (stereo unspecified): the figures for the Percent Effect in test [1] and in test [2] were 10.1% and 18.1%, respectively.
Consider `CC(C)(C)C(O)CN1CCN(C(=O)c2cccc3ncccc23)CC1` (stereo unspecified), for which the values for the Percent Effect in test [1] and in test [2] were 0.278% and -208%, respectively.
For `Cc1ccc2c(n1)N(CCn1cccn1)CCN(C(=O)CC1CC1)C2` the same measures were -3.03% and 2.2%.
For `COc1ccc(NCc2nc(=O)n(CCC(C)C)[nH]2)cc1` the same measures were -2.01% and 5.42%.
With `CCc1n[nH]c(C2CN(C(=O)c3csnn3)CCO2)n1` (stereo unspecified), the values for the Percent Effect in test [1] and in test [2] were 1.53% and 10.6%, respectively.
For `CC(C#N)CSc1ccccc1NCC(=O)NCc1ccccc1` (stereo unspecified) the same measures were -8.08% and 21.2%.
Turning to `CO[C@H]1CN(C(=O)c2ccc3oc(C)cc3c2)CC[C@@]12CCCO2`, the Percent Effect came to 1.12% in test [1] and 7.39% in test [2].
As for `c1ncn(CC2CN(Cc3csc(C4CCCC4)n3)CCO2)n1` (stereo unspecified), the Percent Effect in test [1] is -2.81%; in test [2] it was 13.4%.
As for `CC(c1nc(C2CC2)no1)N1CCN(CCOCC(F)(F)F)CC1` (stereo unspecified), the Percent Effect in test [1] was -1.02%; in test [2] it was -10.3%.
Regarding `FC(F)(F)Cn1ccnc1CN1CCCC1c1noc(C2CC2)n1` (stereo unspecified), the Percent Effect in test [1] was 11.5%; in test [2] it was -34%.
Taken in the same sequence, the figures for `COc1cccc(C(=O)NCC(O)c2cccs2)c1` (stereo unspecified) were -4.63% and 2.93%.
For `CSCC(C)(O)CNC(=O)c1cc(Br)ccc1Cl` (stereo unspecified), the Percent Effect in test [1] is -0.23%; in test [2], -13.2%.
For `Cc1cccc(CN2CCc3c(nc(N4CCC(C)CC4)[nH]c3=O)C2)n1` the same measures were -2.78% and 10.7%.
Taken in the same sequence, the figures for `CCc1nc(CN2CCCN(C(=O)c3c(C)noc3C)CC2)cs1` were 1.9% and -25.2%.
Taken in the same sequence, the figures for `CC(C)CN(C)c1ccc(C(=O)N2CCCC2c2cnn(C)c2)cn1` (stereo unspecified) were -2.28% and 21%.
On to `c1csc(-c2nc(CNC3CCc4ncnn4C3)co2)c1` (stereo unspecified), for which the Percent Effect in test [1] was 1.3%; in test [2] it was -1.44%.
With `CCN(Cc1ccc2c(c1)OCCO2)C(=O)NC(C)Cn1ccnc1` (stereo unspecified), the Percent Effect in test [1] is 5.58%; in test [2], -4.95%.
Taken in the same sequence, the figures for `Cc1cc(CN2CCC(CNC(=O)c3ccc(O)c(Cl)c3)C2)[nH]n1` (stereo unspecified) were 3.15% and -15.7%.
For `CC(=O)NCC(=O)N1Cc2nccn2CC(Cn2cccn2)C1` (stereo unspecified) the same measures were -1.48% and 0.581%.
Taken in the same sequence, the figures for `CCCc1cc(C(=O)N(C)Cc2cnc3ccccc3n2)n(C)n1` were 8.2% and -6.99%.
For `CN(C)C(=O)N1CCC2(CCCN(Cc3cnn(C)c3)C2)C1` (stereo unspecified), the figures for the Percent Effect in test [1] and in test [2] were -0.168% and 0.121%, respectively.
For `COCc1cnc2n1CCN(C(=O)C1=CCCCC1)C2C` (stereo unspecified) the same measures were -0.348% and -61.5%.
For `COC(=O)CC(c1cnn(C)c1)c1oc(C)cc(=O)c1O` (stereo unspecified) the same measures were -0.166% and -13.2%.

Values taken from ChEMBL document CHEMBL3988442, “University of Dundee, Small-Polar-MMV Screening Library” (2021).
